Assay outcomes deposited in PubChem by several laboratories.
This is a sample that favours compounds with a hit; in the whole collection about 1.3% have one here.
NCOA2 inhibitor – inhibits human steroid receptor coactivator 2; Q15596; HEK293 GAL4-SRC2 luciferase reporter, luminescence; inhibition, % at 9 µM; actives 0.17% (n = 370,000); AID 651957;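 active = inhibition above the mean inhibition of all tested compounds plus 3 SD, set per campaign, cut at about 52% in these data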;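 also: 0% = DMSO treated cells and 100% = cells given Gossypol at 36 µM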
Gli-Sufu block – blocks Gli-Sufu signaling in a luciferase reporter; Sufu-KO-LIGHT fibroblasts, Gli luciferase reporter luminescence; inhibition, % at 5 µM; actives 0.74% (n = 340,000); AID 588413;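 active = inhibition above about 55%, limit read from the data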;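 also: 0% = DMSO-treated cells and 100% = wells with medium but no cells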
SRC1 inh – inhibitors of human steroid receptor coactivator 1 (SRC1) | Q15788 | HEK293 GAL4-SRC1 luciferase reporter, luminescence | inhibition, % at 3.6 µM | actives 0.12% (n = 360,000) | AID 588354;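 active = inhibition above the campaign mean plus 3 SD, with each screening campaign given its own cutoff, cut at about 60% in these data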;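 also: 0% = DMSO treated cells and 100% = gossypol at 36 µM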
NCOA3 inh – inhibits human SRC3 coactivator | AID 588352 | actives 0.17% (n = 360,000) | Q9Y6Q9 | HEK293 GAL4-SRC3 luciferase reporter, luminescence | inhibition, % at 3.6 µM;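 active = inhibition above a per-campaign cutoff, the mean of all compounds plus 3 SD, cut at about 60% in these data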;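 also: 0% = DMSO-treated cells and 100% = gossypol-treated cells at 36 µM; higher means less SRC3-driven luciferase light from the GAL4 reporter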
COUP-TFII inh – NR2F2 (human) inhibition, primary screen | P24468 | HEK293T NGFI-A luciferase reporter, luminescence | inhibition, % at 8.6 µM | actives 0.7% (n = 370,000) | AID 686940;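 active = inhibition above a per-plate cutoff, mean inhibition of test wells between control levels plus 3 SD, cut at about 38% in these data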;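 also: cells cotransfected with COUP-TFII expression vector driving the NGFI-A reporter; 0% = median of COUP-TF2 test wells and 100% = reporter-only cells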
Target sequence (P24468 whole entry, looked up): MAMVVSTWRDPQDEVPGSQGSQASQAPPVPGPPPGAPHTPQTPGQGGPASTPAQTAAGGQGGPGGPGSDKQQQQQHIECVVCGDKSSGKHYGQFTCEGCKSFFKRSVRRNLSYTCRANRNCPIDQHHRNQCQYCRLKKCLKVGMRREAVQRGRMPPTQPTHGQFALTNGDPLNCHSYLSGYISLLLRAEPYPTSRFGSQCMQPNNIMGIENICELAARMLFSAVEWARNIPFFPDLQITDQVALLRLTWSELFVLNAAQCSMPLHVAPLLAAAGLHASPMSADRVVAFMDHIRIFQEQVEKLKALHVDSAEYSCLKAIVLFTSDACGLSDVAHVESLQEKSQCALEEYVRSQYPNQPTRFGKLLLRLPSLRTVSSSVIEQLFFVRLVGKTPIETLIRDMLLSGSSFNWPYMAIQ
NR5A2 inv ag – inverse agonists of human LRH-1 (NR5A2). HEK293T StAR-luciferase reporter, LRH-1 transfected, 24 h. inhibition, % at 3.6 µM. actives 0.13% (n = 360,000);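 active = inhibition above the mean inhibition of all tested compounds plus 3 SD, cut at about 73% in these data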;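 also: 0% = DMSO wells and 100% = reporter-only cells lacking LRH-1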
Gli antag conf – Gli-SUFU antagonism confirmation, single concentration | Sufu-KO-LIGHT cells, Gli luciferase reporter, luminescence | inhibition, % at 5 µM | shares compounds with Gli-Sufu block | actives 40% (n = 2,500);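 active = mean inhibition at 5 µM reaching about 45%, limit read from the data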;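 also: plate controls were DMSO-treated cells for no effect and wells lacking cells for full effect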
SufuKO cytotox – cytotoxic in Gli-SUFU antagonist counter-screen; AID 651994; shares compounds with Gli-Sufu block; Sufu-KO-LIGHT cells cytotoxicity, ATP luminescence; actives 32% (n = 2,500); cytotoxicity, % at 5 µM;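 active = mean cytotoxicity at 5 µM above about 25%, limit read from the data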;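 also: cells exposed to compound overnight for roughly 16 to 18 hours; plate controls were DMSO wells with cells for no effect and medium without cells for full effect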
Wnt3a cs – inhibits Wnt3a reporter, counter-screen for Gli-SUFU antagonists. shares compounds with Gli-Sufu block. Wnt-LIGHT cells, Wnt3a-driven luciferase reporter, luminescence. inhibition, % at 6.25 µM. actives 20% (n = 2,500);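 active = mean inhibition above about 25%, limit read from the data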
* marks the source's active call; other numbers are inactive results.

For CCOc1cccc(/C=N/Nc2ccc(S(=O)(=O)N(CC)CC)cn2)c1O the results were NCOA2 inhibitor 23, Gli-Sufu block 90*, SRC1 inh 23, NCOA3 inh 30, COUP-TFII inh -7 and NR5A2 inv ag -7.
Screening COc1ccc(CC(=O)N2CCCc3ccccc32)cc1OC returned NCOA2 inhibitor -19, Gli-Sufu block 91*, SRC1 inh -6, NCOA3 inh -13, COUP-TFII inh 17, NR5A2 inv ag -27, Gli antag conf 18, SufuKO cytotox 5 and Wnt3a cs -18.
For O=C(NCc1ccccc1)C1(C(=O)C2CC2)CC(c2ccccc2C(F)(F)F)=NO1 (centres undefined) the results were NCOA2 inhibitor -22 and COUP-TFII inh -12.
COc1cccc(C(=O)N[C@H](C(=O)N2CCC[C@H]2C(=O)NCc2ccccc2)C(C)C)c1 was read as NCOA2 inhibitor 3 and COUP-TFII inh -15.
For c1cnc2ccc(C(c3nnnn3C3CCCCC3)N3CCN(C4CCCCC4)CC3)cc2c1 (centres undefined) the results were NCOA2 inhibitor -47, Gli-Sufu block 65*, SRC1 inh 2, NCOA3 inh 17, COUP-TFII inh 2, NR5A2 inv ag 10, Gli antag conf 80*, SufuKO cytotox 36* and Wnt3a cs -36.
Screening COc1ccc(C(=O)N/N=C(\c2ccccc2)c2ccccn2)cc1 returned NCOA2 inhibitor -7, Gli-Sufu block 74*, SRC1 inh 23, NCOA3 inh 29, COUP-TFII inh -9, NR5A2 inv ag 48, Gli antag conf 51*, SufuKO cytotox 10 and Wnt3a cs 38*.
`N#CC1=C(N)N2C(=C(C#N)C1c1ccc(Br)cc1)Nc1ccccc12` (centres undefined) gave NCOA2 inhibitor -12, Gli-Sufu block 58*, COUP-TFII inh 6, Gli antag conf 83*, SufuKO cytotox 37* and Wnt3a cs 67*.
For NC(=O)C1CCN(c2nc(-c3ccc(OCc4ccccc4)cc3)cs2)CC1 the results were COUP-TFII inh 17.
`Cc1ccc(C(=O)N2CCCC(C(=O)c3cc(F)ccc3F)C2)s1` (centres undefined) gave NCOA2 inhibitor -18, Gli-Sufu block 7, SRC1 inh 3, NCOA3 inh 3, COUP-TFII inh 6 and NR5A2 inv ag -4.
For O=C(CSc1ccc2nnc(-c3cccnc3)n2n1)NCc1ccco1 the results were NCOA2 inhibitor -11, Gli-Sufu block 82*, SRC1 inh -10, NCOA3 inh -28, COUP-TFII inh 4, NR5A2 inv ag -11, Gli antag conf 13, SufuKO cytotox 17 and Wnt3a cs -10.
COCCOC(=O)c1[nH]c2c(c1C)C(=O)CC(c1cc(OC)c(OC)c(OC)c1)C2 (centres undefined) was read as NCOA2 inhibitor 11, Gli-Sufu block 34, SRC1 inh -26, NCOA3 inh 16, COUP-TFII inh 36 and NR5A2 inv ag 19.
CCC(C)(C)NC(=O)C(c1ccccc1Cl)N(C(=O)CCC(=O)Nc1cc(C)on1)c1ccc(NC(C)=O)cc1 (centres undefined) was read as NCOA2 inhibitor -15, Gli-Sufu block 54, SRC1 inh -39, NCOA3 inh -14, COUP-TFII inh 7, NR5A2 inv ag -2, Gli antag conf 10, SufuKO cytotox 28* and Wnt3a cs -19.
For C=CCNC(=O)Nc1ccc2c(c1)[C@@]1(CC(=O)N(CC(C)C)C1c1ccccc1)C(=O)N2C (some centres undefined) the results were NCOA2 inhibitor 3 and COUP-TFII inh 15.
`COc1ccc2c(c1)CCCN2C(=O)C1CCCN(S(=O)(=O)c2cc(OC)ccc2OC)C1` (centres undefined) gave NCOA2 inhibitor 18 and COUP-TFII inh -1.
Screening CCCC(=O)NC1CCc2cc(OC)c(OC)c(OC)c2-c2ccc(OC)c(=O)cc21 (centres undefined) returned NCOA2 inhibitor 6, Gli-Sufu block 56*, SRC1 inh -17, NCOA3 inh 22, COUP-TFII inh -66, NR5A2 inv ag 20, Gli antag conf 58*, SufuKO cytotox 64* and Wnt3a cs -2.
For O=C(Cc1ccc(Cl)cc1)N1CCN(c2ccccc2)CC1 the results were NCOA2 inhibitor -5, Gli-Sufu block 53, SRC1 inh -28, NCOA3 inh 5, COUP-TFII inh -5, NR5A2 inv ag -2, Gli antag conf 23, SufuKO cytotox 13 and Wnt3a cs -40.
Screening CCO[C@@H]1OC(C(=O)NCc2nc3ccccc3[nH]2)=C[C@H](C(C)(C)C)[C@H]1CCCO returned NCOA2 inhibitor 28, Gli-Sufu block 51, SRC1 inh -2, NCOA3 inh 26, COUP-TFII inh -99, NR5A2 inv ag 12, Gli antag conf 58*, SufuKO cytotox 60* and Wnt3a cs -51.
For COc1cc(/C=C2\SC(=S)N(CCC(=O)NC3CCCC3)C2=O)cc(OC)c1OC the results were NCOA2 inhibitor -3, Gli-Sufu block -13, SRC1 inh 7, NCOA3 inh 58, COUP-TFII inh 3 and NR5A2 inv ag 8.
CCOc1cc(CNCCc2ccc(S(N)(=O)=O)cc2)ccc1OCc1ccccc1 was read as NCOA2 inhibitor -2, Gli-Sufu block 46, SRC1 inh 1, NCOA3 inh 10, COUP-TFII inh -13 and NR5A2 inv ag -5.
O=C(NCC1CC1)Nc1ccccc1F was read as NCOA2 inhibitor -22, Gli-Sufu block -10, SRC1 inh -6, NCOA3 inh -3, COUP-TFII inh 6 and NR5A2 inv ag 0.
`COC(=O)c1ccc(C(=O)N2CCCC(Nc3ccc(C(C)C)cc3)C2)cc1` (centres undefined) gave NCOA2 inhibitor 2, Gli-Sufu block -4, SRC1 inh -2, NCOA3 inh -18, COUP-TFII inh 0 and NR5A2 inv ag -24.
For Cc1[nH]n(-c2nc(-c3ccc(Cl)cc3)cs2)c(=O)c1N=Nc1ccc(O)cc1 the results were NCOA2 inhibitor 13, Gli-Sufu block 70*, SRC1 inh -21, NCOA3 inh -13, COUP-TFII inh -6, NR5A2 inv ag -37, Gli antag conf 71*, SufuKO cytotox 35* and Wnt3a cs 29*.
